Many of the other results were omitted from the sample, so hits are more common in it than they were.
SARS PLpro yeast = qHTS of Yeast-based Assay for SARS-CoV PLP. S. cerevisiae expressing SARS-CoV PLpro, growth rescue. AID 485353, 2010. hit rate 0.19% among 330,000. Potency, µM (top dose mostly 32.9 µM), hits mostly activators; also: nearly all actives have a fitted effect of over 55% in size
NS1 inh = qHTS Assay for Inhibitors of Influenza NS1 Protein Function; Potency, µM (titrated, usually from 46.1 µM); hit rate 0.4% among 270,000; AID 2326, 2010; also: actives are rising curves; nearly all actives have a fitted effect of over 50% in size
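OD600 was taken as the measure of yeast growth restored by compound in an NS1-expressing S. cerevisiae strain. Cells had been washed out of glucose medium and diluted 1:100 into galactose -URA medium, pH 6.0.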
CHX counter = Cycloheximide Counterscreen for Small Molecule Inhibitors of Shiga Toxin | cell reporter, cycloheximide protein synthesis inhibition counterscreen | max response, % | hit rate 12% among 300,000 | AID 2314, 2010; in the data active = max response mostly above about 13%, no sharp cut-off; inactive = mostly below about 14%; also: read at 38.3 µM for the half of the compounds with a filed dose
LmPK inhibitor = qHTS Assay for Inhibitors of Leishmania Mexicana Pyruvate Kinase (LmPK). Q27686. Potency, µM (top dose mostly 57.5 µM), actives largely listed as inhibitors. purified LmPK, Kinase-Glo ATP luminescence, 1 h. hit rate 0.37% among 290,000; active = well fitted curve in the direction sought with a large enough effect; inconclusive = small, poorly fitted or top-dose-only effect, or another doubt; inactive = no such curve, though single readings can be large; an effect the other way counts as inactive or inconclusive
Target sequence (Q27686 whole entry, looked up): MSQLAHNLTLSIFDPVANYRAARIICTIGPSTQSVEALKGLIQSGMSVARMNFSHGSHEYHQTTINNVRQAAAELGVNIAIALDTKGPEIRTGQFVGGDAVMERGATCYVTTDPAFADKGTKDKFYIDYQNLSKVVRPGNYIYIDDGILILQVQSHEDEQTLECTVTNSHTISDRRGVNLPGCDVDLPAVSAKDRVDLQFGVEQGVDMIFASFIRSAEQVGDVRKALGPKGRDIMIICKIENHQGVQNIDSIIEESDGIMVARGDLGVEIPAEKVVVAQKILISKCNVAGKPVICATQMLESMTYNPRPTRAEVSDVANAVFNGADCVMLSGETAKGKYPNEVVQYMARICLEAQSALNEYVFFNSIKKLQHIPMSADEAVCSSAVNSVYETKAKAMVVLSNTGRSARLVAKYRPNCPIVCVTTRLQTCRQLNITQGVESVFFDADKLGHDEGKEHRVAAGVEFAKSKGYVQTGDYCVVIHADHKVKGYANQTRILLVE
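Purified LmPK (0.1 nM) converted ADP (0.1 mM) to ATP with PEP (0.5 mM) in imidazole buffer pH 7.2 with KCl and MgCl2, 1 h at room temperature. ATP was read by Kinase-Glo luminescence; data normalized to uninhibited and no-enzyme controls.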
Shiga toxin inh = A qHTS for Small Molecule Inhibitors of Shiga Toxin; Vero cells, Shiga toxin protein synthesis inhibition reporter; inhibition, % at 38.7 µM; hit rate 9.2% among 290,000; in the data active = inhibition mostly above about 28%, no sharp cut-off; inactive = mostly below about 43%
TbPYK inhibitor = qHTS of Trypanosoma Brucei Inhibitors | pyruvate kinase (Trypanosoma brucei), Q57TT1 | TbPYK enzyme, Kinase-Glo Plus ATP luminescence, 45 min | Potency, µM (highest dose often 76.8 µM), usual class: inhibitors | hit rate 0.12% among 410,000; active = well fitted curve in the direction sought with a large enough effect; inconclusive = small, poorly fitted or top-dose-only effect, or another doubt; inactive = no such curve, though single readings can be large; an effect the other way counts as inactive or inconclusive; also: nearly all actives have a fitted effect of over 50% in size
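ADP (130 uM final) triggers the TbPYK reaction after compound addition; incubation is 45 min at room temperature. Kinase-Glo Plus is then added and luminescence imaged. Normalized data are fitted to concentration-effect curves.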
A number is an active result; [ ] = another dose, or the depositor's remark. Unless noted, calls follow the shape of the full dose curve.

`CCOC(=O)c1cccnc1SCC(=O)Nc1ccc(C)cc1` gave SARS PLpro yeast inactive, CHX counter 21.9, LmPK inhibitor inactive, Shiga toxin inh inactive and TbPYK inhibitor inactive.
O=[N+]([O-])c1ccc(CSC2=NCCN2)cc1 was read as SARS PLpro yeast inactive, NS1 inh inactive, CHX counter inactive, LmPK inhibitor inactive and TbPYK inhibitor inactive.
For Cc1cccc([C@@H]2[C@@H]3C(=O)N(Cc4ccccc4)C(=O)[C@@H]3[C@]3(C)C(=O)N(c4ccc(C(F)(F)F)cc4)C(=O)N23)c1 the results were SARS PLpro yeast inactive, NS1 inh inactive, CHX counter inactive, LmPK inhibitor inactive, Shiga toxin inh inactive and TbPYK inhibitor inactive.
`CCc1ccc(S(=O)(=O)c2cn(Cc3ccccc3)c3cc(N4CCCC4)c(F)cc3c2=O)cc1` gave TbPYK inhibitor inactive.
For O=C(NCCNCCO)C1(C(F)(F)F)CC(CCc2ccccc2)CCCO1 (centres undefined) the results were CHX counter inactive and Shiga toxin inh inactive.
Screening COc1ccc2[nH]c(S(=O)Cc3ncc(C)c(OC)c3C)nc2n1 (centres undefined) returned TbPYK inhibitor inactive.
Screening O=C(/C=C/c1ccccc1)c1ccc2c(c1)OCCCCO2 returned SARS PLpro yeast inactive, NS1 inh inactive, CHX counter 42.8, LmPK inhibitor inconclusive, Shiga toxin inh 41.4 and TbPYK inhibitor inactive.
Screening O=C(NCC(=O)N(Cc1ccccc1)C(C(=O)NC1CCCC1)c1ccncc1)c1ccco1 (centres undefined) returned SARS PLpro yeast inactive, NS1 inh inactive[9.22 µM], CHX counter 20, LmPK inhibitor inactive, Shiga toxin inh inactive and TbPYK inhibitor inactive.
`COc1ccccc1/C=C\C=N\NC(=O)CCn1nnc2ccccc21` gave SARS PLpro yeast inactive, NS1 inh inactive, CHX counter inactive, LmPK inhibitor inactive, Shiga toxin inh inactive and TbPYK inhibitor inactive.
c1cn2c(Nc3ccc4c(c3)OCCO4)c(-c3ccc(N4CCOCC4)cc3)nc2cn1 was read as SARS PLpro yeast inactive, NS1 inh inactive, CHX counter 24, LmPK inhibitor inactive, Shiga toxin inh 53 and TbPYK inhibitor inactive.
CCn1ncc(Br)c1C(=O)Nc1ccc(C(=O)OC(C)C)cc1 was read as SARS PLpro yeast inactive, NS1 inh inactive, CHX counter 27, LmPK inhibitor inactive, Shiga toxin inh inactive and TbPYK inhibitor inactive.
`Cc1cccc(N2CCN(c3cccc(C)c3)C2c2cccnc2)c1` gave SARS PLpro yeast inactive, NS1 inh inactive, CHX counter 33.6, LmPK inhibitor inactive, Shiga toxin inh 70.9 and TbPYK inhibitor inactive.
CCOC(=O)c1c(NC(=O)c2cc(OCC)c(OCC)c(OCC)c2)sc2c1CCCCC2 was read as TbPYK inhibitor inactive.
`CCN(CC)S(=O)(=O)c1ccc(Cl)c(C(=O)Oc2cccnc2)c1` gave SARS PLpro yeast inactive, NS1 inh inactive, CHX counter inactive, LmPK inhibitor inactive, Shiga toxin inh inactive and TbPYK inhibitor inactive.
Screening Cc1cc(C)n2nc(Nc3ccccc3)cc2n1 returned SARS PLpro yeast inactive, NS1 inh inconclusive, CHX counter 27.8, LmPK inhibitor inactive, Shiga toxin inh 88.2 and TbPYK inhibitor inactive.
For COC(=O)c1c(C)[nH]c(C=O)c1-c1ccccc1 the results were SARS PLpro yeast inactive, NS1 inh inactive, CHX counter 30, LmPK inhibitor inactive, Shiga toxin inh 62 and TbPYK inhibitor inactive.
For O=C(COC(=O)c1ccc(O)cc1)Nc1ccc(Cl)cc1 the results were SARS PLpro yeast inactive, NS1 inh inactive, CHX counter 31.5, LmPK inhibitor inactive, Shiga toxin inh inactive and TbPYK inhibitor inactive.
For COc1cc(OC)cc(C(=O)NCC(=O)Nc2ccc(-c3ccccc3)cc2)c1 the results were SARS PLpro yeast inactive, NS1 inh inactive, CHX counter 20.0, LmPK inhibitor inactive, Shiga toxin inh 62.7 and TbPYK inhibitor inactive.
`COc1ccc(-c2nc3cccc(C)n3c2NCC2CCCO2)cc1O` (centres undefined) gave SARS PLpro yeast inactive, NS1 inh inactive, CHX counter 8.1, LmPK inhibitor inactive, Shiga toxin inh 46 and TbPYK inhibitor inactive.
`C[C@H]1CC(C)(C)C[C@@](OCCN2CCCCC2)(c2ccccc2)C1` gave NS1 inh inactive.

Screening results (PubChem)
